Experimental data reported in PubChem BioAssay (NCI).
This is part of a sample that, as a whole, favours compounds with a hit. Of some 79,000 tested, about 15% had one in any assay. Active and inactive are the calls of the source. Rule as the data show it: active = growth inhibition above about 70%; inactive = the rest.

Legend:
[1] = NCI Yeast Anticancer Drug Screen. Data for the rad50 strain (AID 155);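 also: 0% = growth of vehicle-only cultures of the same strain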; conditions: S. cerevisiae rad50 strain growth inhibition, active compounds read high
Method in brief: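 A DNA repair-deficient yeast mutant serves as the test organism; compound-induced growth inhibition is calculated against vehicle-treated cells.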

[2] = NCI Yeast Anticancer Drug Screen. Data for the mec2-1 strain (AID 157); conditions: S. cerevisiae mec2-1 strain, active compounds read high
Method in brief: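 Test agents were screened against the mec2-1 yeast strain, with defined DNA repair or cell cycle alteration. Growth was scored as inhibition against vehicle-only controls.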

[3] = NCI Yeast Anticancer Drug Screen. Data for the sgs1 mgt1 strain (AID 161);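 also: 0% = growth of cultures given vehicle only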; conditions: S. cerevisiae sgs1 mgt1 strain, active compounds read high
Method in brief: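 Test agents were incubated with a DNA-repair-mutant yeast strain. Growth was then read and compared against vehicle-treated controls.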

[4] = NCI Yeast Anticancer Drug Screen. Data for the cln2 rad14 strain (AID 165);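 also: 0% = growth equal to vehicle treated cultures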; conditions: S. cerevisiae cln2 rad14 strain, active compounds read high
Method in brief: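 Growth of compound-exposed yeast (cln2 rad14 genotype) measured and expressed as inhibition relative to vehicle.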

[5] = NCI Yeast Anticancer Drug Screen. Data for the bub3 strain (AID 167); conditions: S. cerevisiae bub3 mutant strain, active compounds read high
Method in brief: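 Inhibition values come from growth of compound-treated mutant yeast normalised to vehicle-treated controls.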

[6] = NCI Yeast Anticancer Drug Screen. Data for the mlh1 rad18 strain (AID 175); conditions: S. cerevisiae mlh1 rad18 strain growth inhibition, active compounds read high
Method in brief: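 In this whole-cell yeast screen, a strain with altered DNA damage repair is challenged with compound, and its growth is measured against matched vehicle-treated controls.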

[7] = at 5.0 µM (retest, dose inferred, filed as 0.5)
[8] = at 50.0 µM (retest, dose inferred, filed as 5.0)

SMILES: Cc1ccc(C23C=CC(c4ccccc4)(C2)C2C(=O)OC(=O)C23)cc1 (centres undefined)
- growth inhibition [1, 7]: 86% (active)
- growth inhibition [1, 8]: 96% (active)
- growth inhibition ([1]; at 50.0 µM): 98.5% (active)
- growth inhibition [2, 7]: 85% (active)
- growth inhibition [2, 8]: 97% (active)
- growth inhibition ([2]; at 50.0 µM): 98.5% (active)
- growth inhibition [3, 7]: 81% (active)
- growth inhibition [3, 8]: 98% (active)
- growth inhibition ([3]; at 50.0 µM): 98.6% (active)
- growth inhibition [4, 7]: 36% (inactive)
- growth inhibition [4, 8]: 97% (active)
- growth inhibition ([4]; at 50.0 µM): 92.2% (active)
- growth inhibition [5, 7]: 85% (active)
- growth inhibition [5, 8]: 97% (active)
- growth inhibition ([5]; at 50.0 µM): 98.7% (active)
- growth inhibition [6, 7]: 79% (active)
- growth inhibition [6, 8]: 97% (active)
- growth inhibition ([6]; at 50.0 µM): 95.8% (active)

SMILES: COC(=O)C(CC(C)=O)CS(=O)(=O)CC(=O)C(=O)Nc1cccc([N+](=O)[O-])c1 (centres undefined)
- growth inhibition [1, 7]: 4% (inactive)
- growth inhibition [1, 8]: 98% (active)
- growth inhibition ([1]; at 50.0 µM): 99.5% (active)
- growth inhibition [2, 7]: 3% (inactive)
- growth inhibition [2, 8]: 99% (active)
- growth inhibition ([2]; at 50.0 µM): 99.5% (active)
- growth inhibition [3, 7]: 7% (inactive)
- growth inhibition [3, 8]: 99% (active)
- growth inhibition ([3]; at 50.0 µM): 99.2% (active)
- growth inhibition [4, 7]: 3% (inactive)
- growth inhibition [4, 8]: 98% (active)
- growth inhibition ([4]; at 50.0 µM): 98.2% (active)
- growth inhibition [5, 7]: 5% (inactive)
- growth inhibition [5, 8]: 98% (active)
- growth inhibition ([5]; at 50.0 µM): 99.2% (active)
- growth inhibition [6, 7]: -2% (inactive)
- growth inhibition [6, 8]: 98% (active)
- growth inhibition ([6]; at 50.0 µM): 99.2% (active)

SMILES: CCCCCCCCCC(=O)c1ccc(O)c(O)c1O
- growth inhibition [1, 7]: 99% (active)
- growth inhibition [1, 8]: 98% (active)
- growth inhibition ([1]; at 50.0 µM): 90.3% (active)
- growth inhibition [2, 7]: 99% (active)
- growth inhibition [2, 8]: 98% (active)
- growth inhibition ([2]; at 50.0 µM): 91.8% (active)
- growth inhibition [3, 7]: 44% (inactive)
- growth inhibition [3, 8]: 94% (active)
- growth inhibition ([3]; at 50.0 µM): 93.1% (active)
- growth inhibition [4, 7]: 63% (inactive)
- growth inhibition [4, 8]: 96% (active)
- growth inhibition ([4]; at 50.0 µM): 91.1% (active)
- growth inhibition [5, 7]: 77% (active)
- growth inhibition [5, 8]: 79% (active)
- growth inhibition ([5]; at 50.0 µM): 90.5% (active)
- growth inhibition [6, 7]: 100% (active)
- growth inhibition [6, 8]: 99% (active)
- growth inhibition ([6]; at 50.0 µM): 89.7% (active)
